D1 antagonist – blocks dopamine activation of the human D1 receptor; HEK293 TREx D1 cells, calcium flux, dopamine EC80; stronger effect = lower value; AID 504652; P21728; hit rate 3.2% among 360,000; activity change, negative = inhibition, % at 10 µM; in the data active = activity change below about -30%
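Tetracycline-induced HEK293 Trex D1 cells, force-coupled to calcium, dye-loaded; compounds added and read 180 s, then EC80 dopamine added and calcium flux tracked kinetically another 180 s.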
D1 potentiator – potentiators of human D1 dopamine receptor. P21728. HEK293 TREx D1 cells, calcium flux, dopamine EC20 potentiation. potentiation, % at 10 µM. hit rate 0.036% among 360,000; in the data active = potentiation above about 30%
TRHR agonist – TRH receptor (human) agonism | hit rate 0.18% among 360,000 | P34981 | activation, % at 2 µM | TRHR cells, calcium flux fluo-8, FDSS agonist mode
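TRHR-expressing cells loaded with fluo-8 calcium dye; 23 nL library compound pin-transferred, kinetic FDSS fluorescence (Ex 480/Em 530) recorded about 180 s for agonist-induced calcium release, before a 10 nM TRH EC20 addition for potentiator mode.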
TRHR enhancer – allosteric enhancers of human TRH receptor | TRHR cells, fluo-8 calcium fluorescence, EC20 TRH enhancement | hit rate 0.66% among 360,000 | enhancement, % at 2 µM; in the data active = enhancement above about 30%
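TRHR-expressing cells loaded with fluo-8 calcium dye were read kinetically (ex 480/em 530) during compound addition, then stimulated with an EC20 of TRH (10 nM final). Enhancement of the Gq-mediated intracellular calcium response was scored.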
D1 agonist – activates the human D1 dopamine receptor | P21728 | HEK293 T-REx D1 cells, calcium flux, agonist mode | activation, % at 2 µM | hit rate 1% among 360,000
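Agonism was scored from calcium flux recorded over 180 s (1 read/s) after pintool compound addition, following a 10-cycle baseline. Cells were inducible force-coupled HEK293 TREx D1, plated overnight at 30 C and loaded with no-wash calcium dye.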
USP1 inh – USP1/UAF1 (human) deubiquitinase inhibition; recombinant USP1/UAF1, Ub-Rhodamine cleavage fluorescence; AID 743255; O94782; hit rate 0.23% among 390,000; Potency, µM (highest dose often 57.1 µM), usual class: inhibitors; active = well fitted inhibition curve with a large enough effect; inconclusive = small, poorly fitted or top-dose-only effect; inactive = no such curve, though single readings can be large or run the other way; note: nearly all actives have a fitted effect of over 60% in size
Target sequence (O94782 whole entry, looked up): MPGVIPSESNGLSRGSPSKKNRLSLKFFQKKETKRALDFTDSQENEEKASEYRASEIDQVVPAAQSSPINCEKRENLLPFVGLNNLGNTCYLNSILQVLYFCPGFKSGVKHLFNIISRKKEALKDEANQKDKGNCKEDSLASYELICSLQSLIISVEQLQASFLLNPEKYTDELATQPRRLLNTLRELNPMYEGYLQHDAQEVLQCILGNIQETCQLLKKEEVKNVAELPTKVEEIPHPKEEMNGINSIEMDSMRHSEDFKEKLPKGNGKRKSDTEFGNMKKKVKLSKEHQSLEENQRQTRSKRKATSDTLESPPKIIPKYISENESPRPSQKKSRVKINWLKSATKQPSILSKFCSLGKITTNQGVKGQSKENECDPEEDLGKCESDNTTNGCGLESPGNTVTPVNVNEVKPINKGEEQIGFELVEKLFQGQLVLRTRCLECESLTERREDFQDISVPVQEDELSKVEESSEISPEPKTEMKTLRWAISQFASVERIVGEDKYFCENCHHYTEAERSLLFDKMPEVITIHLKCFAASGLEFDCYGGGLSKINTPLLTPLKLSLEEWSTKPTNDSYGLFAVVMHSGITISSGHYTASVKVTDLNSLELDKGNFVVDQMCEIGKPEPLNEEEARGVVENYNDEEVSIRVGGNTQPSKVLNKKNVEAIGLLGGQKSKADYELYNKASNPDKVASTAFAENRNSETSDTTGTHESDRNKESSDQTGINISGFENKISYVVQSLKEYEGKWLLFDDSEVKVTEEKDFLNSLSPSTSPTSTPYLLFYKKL
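USP1/UAF1 complex at 1 nM was preincubated with compound for 15 min at room temperature, then Ub-Rho substrate (150nM final) was added. Fluorescence (480/540 nm) was read kinetically, 6 reads every 60 seconds.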
A number is an active result; – = inactive; ? = inconclusive; · = not tested or not shown; ! = not active in a repeat. The list is not random: actives were taken first. Their share in the collection is about 4.4%. Cut-off read from the data, not from the text of the source, unless noted: active = activation above about 30%; inactive = the rest.

SMILES | D1 antagonist | D1 potentiator | TRHR agonist | TRHR enhancer | D1 agonist | USP1 inh
Nc1c(N2CCOCC2)cc(Cl)c2nonc12 | – | – | – | – | – | –
C=CCC1NS(=O)(=O)OC2CCCC12 (configuration not stated) | – | – | – | 37 | – | –
COc1ccc2c(c1)CCc1c(C(=O)Nc3c(C)nn(Cc4ccccc4)c3C)noc1-2 | -32! | – | – | – | – | –
CCCn1c(/C=C/c2ccccc2)nc2ccccc21 | -35! | – | – | – | – | –
CCn1c(=O)cc(SCC(=O)NCCc2cc(OC)ccc2OC)c2ccccc21 | – | – | – | – | – | –
CC(=O)NC(c1ccco1)c1cc(Cl)c2ccc(N(C)C)nc2c1O (configuration not stated) | – | – | – | – | – | ·
Clc1ccc(SCCCCN2CCNCC2)cc1 | -45 | – | – | – | 120 | –
COc1ccccc1CNC(=O)C(NS(=O)(=O)c1cccs1)C(C)C (configuration not stated) | – | – | – | – | – | –
Cc1ccc(C(=O)Nc2ccc(Cc3ccncc3)cc2)cc1[N+](=O)[O-] | -35 | – | – | – | – | –
CC(=O)Nc1ccc(S(=O)(=O)/N=C2\C(=O)c3ccccc3C([O-])=C2n2cc[n+](-c3ccccn3)c2)cc1 | – | – | – | – | – | 25µM
CCc1nnc(SC(CC)C(=O)Nc2ccc(OC)c(Cl)c2)c2cc3occc3n12 (configuration not stated) | – | – | – | – | – | –
O=C(COc1ccc(Cl)cc1Br)NNC(=O)C(=O)N1CCCCC1 | – | – | – | – | – | –
Cc1cc(Cl)ccc1OCCCC(=O)N1CCN(C)CC1 | – | – | – | – | – | –
CN(C)c1ccc(NC(=O)CN2C(=O)c3ccccc3Sc3ccc(C(=O)N4CCCC4)cc32)cc1 | – | – | – | – | – | –
O=C(c1cc(COc2cccc3cnccc23)on1)N1CCCC(CCCO)C1 (configuration not stated) | -55 | – | – | – | – | –
CC(C)S(=O)(=O)c1csc(C(=O)Nc2ccc(F)cc2)c1N | -56 | – | – | – | – | –
CCc1ccc(N(C(=O)c2csnn2)C(C(=O)NC(C)(C)C)c2ccccn2)cc1 (configuration not stated) | – | – | – | – | – | –
CC(C)(C)OC(=O)N[C@@H](C(=O)OC(C)(C)C)c1ccccc1 | -35.0 | – | – | – | – | –
COc1ccc(Cl)cc1NC(=O)CSc1ccc(-c2sc(C)nc2C)nn1 | – | – | – | – | – | –
CCn1ncc(CN2CCCC(C(=O)Nc3cccc(-c4cc5ccccc5[nH]4)c3)C2)c1C (configuration not stated) | -50.9 | – | – | – | 90.6 | –
CN(C)c1ccc(/C=C2\N=C(c3ccc(Cl)c([N+](=O)[O-])c3)NC2=O)cc1 | – | – | – | – | 35 | ?
CCCCC(CC(O)COCC(C)C)C(=O)NN (configuration not stated) | – | – | – | – | – | –
O=C1NC(c2cccc(Cl)c2)Oc2ccccc21 (configuration not stated) | – | – | – | 31.9 | – | –
COc1cccc(CC2(CO)CCCN(Cc3c(C)cc(C)cc3-n3cccn3)C2)c1 (configuration not stated) | -36 | – | – | – | – | –
Cc1ccc(C)c(NC(=O)CSc2nncn2C)c1 | -33 | – | – | – | – | –
SMILES | D1 antagonist | D1 potentiator | TRHR agonist | TRHR enhancer | D1 agonist | USP1 inh
Cc1ccccc1Cn1c(=O)n(CCC(=O)NCc2ccco2)c(=O)c2sccc21 | – | – | – | – | – | –
CC(=O)N1CCN(c2ccc(NC(=O)C(C)Oc3ccc(Cl)cc3Cl)cc2)CC1 (configuration not stated) | – | – | – | – | – | –
Cn1cc(S(=O)(=O)N2CCCC2)cc1C(=O)Nc1ccc(C(F)(F)F)cc1 | – | – | – | – | 33 | –
O=S(=O)(Nc1cc(Cl)ccc1-n1cncn1)c1cc(Br)ccc1Br | -33 | – | – | – | – | –
CSc1ccccc1-n1nnnc1SCc1ccccc1 | – | – | – | – | 45.9 | –
CCc1ccccc1Nc1sc(C(=O)c2cccc(OC)c2)c(N)c1S(=O)(=O)c1ccccc1 | – | – | – | – | – | –
CC1C(=O)C(C)(C)C(=O)OC1c1ccc([N+](=O)[O-])cc1 (configuration not stated) | – | – | – | – | – | –
CCOC(=O)C1CCCN(S(=O)(=O)c2ccc3[nH]c(=O)oc3c2)C1 (configuration not stated) | -41 | – | – | – | – | –

Screens deposited in PubChem by National Center for Advancing Translational Sciences (NCATS).
